# Screening data deposited in PubChem by Broad Institute.
# In the library only some 3.7% were active in any assay of this set; here they are far more common.
# MITF act: activators of MITF-driven TRPM1 promoter reporter, primary screen, cell-based, SK-MEL-5, luciferase, single point; SK-MEL-5 TRPM1-promoter luciferase, 24 h; % of positive control, neutral wells = 0; activation, % at 12.5 µM; 300,000 compounds, 0.75% hits;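 active means mean activation of at least 80% with every replicate also reaching 80%; inconclusive means mean reaches 80% but some replicate falls short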;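 further: 0% = neutral control wells and 100% = parthenolide positive control wells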
# Ecoli rRNA inh: reduced GFP signal of wild-type E. coli, primary screen, bacterial rRNA inhibitor project, GFP/RFP fluorescence, OD600, single point; GFP signal change (wild-type ribosome), % (concentration not given with the values); AID 720706, 2013; 350,000 compounds, 1.6% hits; E. coli WT GFP vs humanized-ribosome RFP mutants, 24 h; active compounds read low; DMSO median 0, no signal -100;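 active means significant combined selectivity score with lowered wild-type GFP, culture density cut under 30%, mutant RFP and density less affected; inactive means any of these conditions unmet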
# Wnt bcat act: Wnt/beta-catenin pathway activators, primary screen, cell-based, plate reader, single point. Wnt/beta-catenin reporter cell assay, activator. activation, % at 9.35 µM. 300,000 compounds, 1.2% hits; in the data active means activation above about 30%, passing the limit was not always enough; inconclusive means no clear call, values can overlap the other calls;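 further: 0% = neutral control wells and 100% = positive control wells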
# esBAF inh: Bmi1 luciferase reporter increase in mESCs, primary screen, esBAF inhibitor project, mouse ES cells, Bmi1 luciferase knock-in, single point; reporter increase, % at 12.5 µM; 350,000 compounds, 2% hits; 24 h; 100% = twice the neutral-well signal; in the data active means activation above about 40%; inconclusive means no clear call, values can overlap the other calls;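 further: 0% = median of the plate's neutral control wells and 100% = double that signal; a rise in the Bmi1 reporter signal indicates esBAF inhibition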
# AF4-AF9 inh: inhibitors of AF4 peptide binding to AF9, primary screen, biochemical, AlphaScreen, biotin-AF4 peptide, FLAG-AF9, single point; Protein AF-9 (Homo sapiens), P42568; inhibition, % at 10 µM; 350,000 compounds, 0.47% hits;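 active means every replicate reaching a set inhibition limit, whatever the replicate mean, cut at about 25% in these data; inconclusive means mean inhibition reaches that limit but some replicates miss it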;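 further: 0% = plate neutral control median and 100% = total signal loss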
# Target sequence (P42568 whole entry, looked up): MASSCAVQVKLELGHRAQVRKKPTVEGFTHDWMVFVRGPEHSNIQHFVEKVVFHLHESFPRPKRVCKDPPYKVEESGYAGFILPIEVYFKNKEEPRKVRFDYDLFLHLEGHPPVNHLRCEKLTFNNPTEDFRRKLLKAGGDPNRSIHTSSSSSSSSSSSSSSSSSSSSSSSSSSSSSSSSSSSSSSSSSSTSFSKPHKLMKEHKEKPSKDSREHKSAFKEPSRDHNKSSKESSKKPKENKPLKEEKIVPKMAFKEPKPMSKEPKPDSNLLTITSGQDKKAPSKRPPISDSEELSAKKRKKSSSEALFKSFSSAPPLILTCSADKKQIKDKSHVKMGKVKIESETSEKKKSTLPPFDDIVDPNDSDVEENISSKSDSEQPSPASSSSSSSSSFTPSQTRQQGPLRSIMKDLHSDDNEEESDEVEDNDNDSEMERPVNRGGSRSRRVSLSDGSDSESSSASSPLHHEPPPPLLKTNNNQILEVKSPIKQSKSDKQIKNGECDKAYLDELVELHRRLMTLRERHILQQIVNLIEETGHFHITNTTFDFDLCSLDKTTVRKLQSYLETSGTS
# * marks the source's active call; other numbers are inactive results; ? = inconclusive; . = no result given.
SMILES,MITF act,Ecoli rRNA inh,Wnt bcat act,esBAF inh,AF4-AF9 inh
COc1ccc2c3c([nH]c2c1)[C@@H](CO)N(C(=O)Cc1ccccn1)CC31CN(Cc2ccccn2)C1,.,-2.3,.,.,5.1
O=C1CN(S(=O)(=O)Cc2ccccc2)C[C@@H]2[C@H](c3ccc(C#CC4CC4)cc3)[C@H](CO)N12,.,-17.2,.,.,3.2
CN(C)CCCNC(=O)C[C@H]1C[C@H](C(=O)N2CCOCC2)[C@@]2(CCC3CCCC3)c3[nH]c4cc(-c5ccco5)ccc4c3CCN2C1=O,5.2,-18.4,-4.0,-3.9,40.6*
Cc1cccc(-n2ncc3c(NCc4cccnc4)ncnc32)c1,67.1,-7.4,21.4,87.9*,-1.5
CC(C)c1c(C(=O)N/N=C/c2cccnc2)nnn1-c1nonc1N,-1.5,-20.0*,-1.9,6.4,-6.3
COc1ccc2[nH]cc(/C=C/C(=O)c3ccccc3)c2c1,?,-31.4,39.2*,.,9.3
COc1ccc2c3c([nH]c2c1)[C@H](CO)N(C(C)=O)CC31CN(Cc2cc(-c3ccccc3)on2)C1,.,-0.7,.,.,25.8*
O=C(Oc1cccc(OC(=O)c2ccco2)c1)c1ccco1,.,-22.9*,0.7,0.0,-0.7
O=C(O)c1cocc1C(=O)O,.,6.7,-0.5,-6.5,-4.3
O=C(CSc1nc(C2CC2)nc2ccccc12)Nc1ccccc1Cl,-29.1,0.0,-1.0,1.8,5.7
O=C(NCc1ccncc1)[C@@H]1CCCN1C(=O)[C@@H]1CCCN1,.,0.6,-2.4,.,-0.6
O=C(C[C@H]1CC[C@@H](NC(=O)CN2CCOCC2)[C@H](CO)O1)NCCc1ccccc1,.,2.4,.,-7.5,-1.5
NNC(=O)c1ccc2nc(-c3ccc(Br)cc3)cn2c1,92.8*,-28.2*,15.8,.,2.1
S=C(NCCc1ccccc1)Nc1nccs1,40.2,-22.4*,16.0,33.0,-64.5
COC(CNC(=O)c1cccnc1)OC,-7.2,23.0,2.4,.,-4.5
COc1ccc(Cc2c(-c3ccccc3)nc3ccc(Br)cn23)c(C)c1,.,-1.6,22.6,61.1*,3.2
O=C1CN(S(=O)(=O)c2ccccc2)c2ccccc2N1,0.2,-18.1,1.7,-3.4,-1.0
Cc1cn([C@H]2C[C@H](O)[C@@H](/C=C/C(=O)NCC(c3ccccc3)c3ccccc3)O2)c(=O)[nH]c1=O,.,3.2,-0.3,-7.0,-2.6
CC/C(=N\Nc1nncc2ccccc12)c1ccc(F)cc1,88.4*,-10.0,19.7,41.2*,3.8
Cc1ccc(S(=O)(=O)NCc2ccccc2NS(=O)(=O)c2ccc(C)cc2)cc1,.,-35.0,-1.4,.,0.5
Cc1ccc2c(c1)N(C(=O)CCC(=O)NCCCN1CCOCC1)CC(C)O2 (configuration not stated),1.6,8.2,-5.4,-3.0,1.0
NC(=O)COc1ccc(Nc2nnc(-c3ccc(O)cc3)c3ccccc23)cc1,-10.7,-25.2*,1.3,1.7,0.1
O=C(COc1ccc(C(=O)NCc2cccnc2)cc1)Nc1cccc(C(F)(F)F)c1,-6.5,-22.9*,-8.8,-15.6,-0.3
O=C(Nc1ccccc1Cl)c1csc(-c2cccnc2)n1,26.1,8.0,-0.6,59.5*,-2.0
O=c1oc2cc(OCc3ccc(F)cc3F)ccc2cc1-c1ccccn1,71.9,.,.,45.3*,.
SMILES,MITF act,Ecoli rRNA inh,Wnt bcat act,esBAF inh,AF4-AF9 inh
O=C(COC(=O)c1cc(Cl)ccc1O)c1ccc2c(c1)OCO2,?,6.8,?,.,-0.4
O=C(Nc1ccccc1)C1CC2CCCC(C1)C2=O (configuration not stated),0.1,1.4,-1.5,-2.9,-0.9
COCCCNC(=O)c1cc(C)nn1-c1ccccc1,-11.1,1.4,1.1,.,1.6
Cn1cccc1C(=O)NCC1COc2ccccc2O1 (configuration not stated),88.3*,7.7,?,55.5*,3.1
O=C(COc1ccc(Cl)cc1[N+](=O)[O-])N/N=C/c1cccs1,-1.6,8.6,-1.9,.,1.6
O=C(CCCN1CCOCC1)c1ccc2c(c1)OCCO2,34.5,.,.,50.0*,.
COc1ccc2c3c([nH]c2c1)[C@H](CO)N(C(C)=O)CC31CCN(Cc2ccccc2Cl)CC1,.,-4.5,.,.,2.3
O=C(CCSCCC(=O)NCCN1CCOCC1)NCCN1CCOCC1,-1.3,.,.,0.3,.
O=C(COc1ccccc1O)Nc1ccccc1Cl,47.9,.,.,51.7*,.
COc1ccccc1-c1cn(CC[C@@H]2CC[C@@H](NC(=O)NC(C)C)[C@@H](CO)O2)nn1,.,4.5,.,1.6,-1.5
CC1(C)Cc2c(sc(NC(=O)Nc3ccccc3)c2C(N)=O)CO1,.,10.8,17.9,54.7*,-8.9
Cc1nn(-c2ccc(Br)cc2)c(=O)c2ccccc12,21.6,15.2,41.8*,31.4,-2.7
CCc1[nH]nc(C(=O)NC2CCCc3c2cnn3-c2cc(C)cc(C)c2)c1C (configuration not stated),21.1,-10.6,11.2,66.2*,-2.1
OC(c1ccccc1)c1ncc(-c2ccc(Oc3ccccc3)cc2)[nH]1 (configuration not stated),.,-61.5,13.8,32.8,5.8
O=C(O)c1ccc(N/N=C/c2cn(Cc3ccccc3F)c3ccccc23)cc1,72.8,-34.8*,13.0,53.8*,7.3
COc1ccc(/C=N/NC(=O)c2ccccc2O)cc1Cn1nnc2ccccc21,-11.3,-23.0*,6.9,.,-1.6
C[C@H](CO)N1C[C@H](C)[C@@H](CN(C)C(=O)Nc2ccc3c(c2)OCO3)Oc2ncc(C#CC3(O)CCCC3)cc2C1=O,.,2.2,.,59.5*,-0.4
Clc1ccc(Cn2c(/C=C/c3ccco3)nc3ccccc32)cc1,45.0,.,34.0*,.,.
O=C(Nc1ccc(Cl)cc1)c1ccc2ncsc2c1,64.3,2.5,19.4,64.9*,-3.2
O=C(c1ccc(-c2ccccc2Cl)o1)N1CCCC(C(F)(F)F)C1 (configuration not stated),?,-40.2,-2.9,50.9*,1.3
COC(=O)COc1ccc(S(=O)(=O)NCCC2=CCCCC2)cc1,6.5,.,.,-2.6,.
CC(Cc1ccccc1)NC(=S)CN1CCCC1=S (configuration not stated),3.3,-21.0*,-1.6,-12.5,-3.0
O=C(Oc1ccc(-c2cnc3ccccc3n2)cc1)c1ccco1,?,.,68.6*,7.8,.
Cn1cnc(S(=O)(=O)N2C[C@@H](O)COC[C@@H]3O[C@@H](CC(=O)NC4CCC4)CC[C@H]32)c1,.,4.4,.,-9.5,-20.2
NC(=O)c1ccc(NC(=O)CNCc2ccccc2Cl)cc1,.,3.6,-1.5,6.6,-0.3
O=C(CSc1nnc2ccccn12)c1ccc(Cl)cc1,37.9,-5.2,36.2*,22.3,0.0
O=C(/C=C/c1ccco1)Nc1cccnc1Cl,.,.,36.3*,10.8,-0.6
